Test results from PubChem BioAssay.

Legend:
[1] = biological target: 6-phosphogluconate dehydrogenase, decarboxylating (Homo sapiens) (UniProt P52209); assay: inhibition of human phosphogluconate dehydrogenase – biochemical, recombinant enzyme, NADPH absorbance, primary screen (AID 1159550;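 active means at least 20% inhibition of 6-phosphogluconate dehydrogenase activity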); settings: recombinant 6PGD, NADPH absorbance 341 nm; at 10 µM; hits give high values
[2] = biological target: NAD(+) hydrolase SARM1 (Homo sapiens) (UniProt Q6SZW1); assay: blocking NAD cleavage by SARM1 SAM-TIR – cell lysate, NAD-Glo luminescence (AID 1508614;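 active means compound whose remaining NAD level is above about 45 nM, limit read from the data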;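 further: higher remaining NAD means stronger inhibition of SARM1 NADase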); settings: SAM-TIR HEK293T lysate NADase, at 1 µM, hits give high values
[3] = biological target: Mitogen-activated protein kinase 7 (Homo sapiens) (UniProt Q13164); assay: Gal4-ERK5 driven luciferase induction – cell-based, HTS, primary screen (AID 1508626); settings: HeLa Gal4-ERK5 transactivation, 18 h, at 5 µM, hits give high values;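 further: luciferase driven by Gal4-ERK5 fusion binding five Gal4 sites before minimal TATA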
Chain of Mitogen-activated protein kinase 7 (Homo sapiens) (Q13164 whole entry, looked up, the tested form may be a part): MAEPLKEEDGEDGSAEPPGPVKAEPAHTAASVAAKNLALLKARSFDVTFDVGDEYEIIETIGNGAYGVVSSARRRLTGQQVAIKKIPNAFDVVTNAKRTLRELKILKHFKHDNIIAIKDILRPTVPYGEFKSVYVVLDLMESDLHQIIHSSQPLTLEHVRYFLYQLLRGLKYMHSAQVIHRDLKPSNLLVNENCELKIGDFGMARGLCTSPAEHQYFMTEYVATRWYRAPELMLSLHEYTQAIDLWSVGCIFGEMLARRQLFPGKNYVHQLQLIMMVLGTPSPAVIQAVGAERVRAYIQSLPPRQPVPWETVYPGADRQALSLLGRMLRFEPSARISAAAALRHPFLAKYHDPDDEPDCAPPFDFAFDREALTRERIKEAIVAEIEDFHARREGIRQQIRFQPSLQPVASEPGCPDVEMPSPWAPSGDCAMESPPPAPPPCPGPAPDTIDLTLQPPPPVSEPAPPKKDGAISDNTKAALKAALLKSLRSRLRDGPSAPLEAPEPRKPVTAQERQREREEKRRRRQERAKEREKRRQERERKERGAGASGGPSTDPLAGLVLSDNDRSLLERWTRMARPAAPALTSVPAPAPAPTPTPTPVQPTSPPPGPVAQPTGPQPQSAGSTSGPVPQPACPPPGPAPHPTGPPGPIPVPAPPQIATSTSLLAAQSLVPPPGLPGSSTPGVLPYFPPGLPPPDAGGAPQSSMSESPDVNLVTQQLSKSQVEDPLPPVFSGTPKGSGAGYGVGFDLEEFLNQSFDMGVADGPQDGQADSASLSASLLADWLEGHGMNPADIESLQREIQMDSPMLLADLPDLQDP

Chain of NAD(+) hydrolase SARM1 (Homo sapiens) (Q6SZW1 whole entry, looked up, the tested form may be a part): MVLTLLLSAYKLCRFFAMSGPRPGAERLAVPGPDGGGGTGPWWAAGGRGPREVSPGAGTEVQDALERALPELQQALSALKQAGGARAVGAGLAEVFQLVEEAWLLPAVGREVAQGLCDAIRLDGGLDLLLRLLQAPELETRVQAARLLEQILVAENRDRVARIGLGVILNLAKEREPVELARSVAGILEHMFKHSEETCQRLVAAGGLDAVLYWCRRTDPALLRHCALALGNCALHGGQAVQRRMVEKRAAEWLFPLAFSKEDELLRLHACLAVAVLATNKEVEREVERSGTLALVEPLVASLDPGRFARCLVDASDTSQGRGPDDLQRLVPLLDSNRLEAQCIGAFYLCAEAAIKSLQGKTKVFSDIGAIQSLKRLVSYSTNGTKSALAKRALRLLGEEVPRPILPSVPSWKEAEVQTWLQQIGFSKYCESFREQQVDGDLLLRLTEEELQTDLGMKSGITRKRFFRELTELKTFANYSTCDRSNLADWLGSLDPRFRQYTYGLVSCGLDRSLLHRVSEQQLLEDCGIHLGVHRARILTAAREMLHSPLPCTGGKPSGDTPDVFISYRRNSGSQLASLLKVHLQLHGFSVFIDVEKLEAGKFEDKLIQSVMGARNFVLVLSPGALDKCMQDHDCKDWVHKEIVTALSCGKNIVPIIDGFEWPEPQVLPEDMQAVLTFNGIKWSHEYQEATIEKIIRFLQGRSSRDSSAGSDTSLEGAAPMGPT
Chain of 6-phosphogluconate dehydrogenase, decarboxylating (Homo sapiens) (P52209 whole entry, looked up): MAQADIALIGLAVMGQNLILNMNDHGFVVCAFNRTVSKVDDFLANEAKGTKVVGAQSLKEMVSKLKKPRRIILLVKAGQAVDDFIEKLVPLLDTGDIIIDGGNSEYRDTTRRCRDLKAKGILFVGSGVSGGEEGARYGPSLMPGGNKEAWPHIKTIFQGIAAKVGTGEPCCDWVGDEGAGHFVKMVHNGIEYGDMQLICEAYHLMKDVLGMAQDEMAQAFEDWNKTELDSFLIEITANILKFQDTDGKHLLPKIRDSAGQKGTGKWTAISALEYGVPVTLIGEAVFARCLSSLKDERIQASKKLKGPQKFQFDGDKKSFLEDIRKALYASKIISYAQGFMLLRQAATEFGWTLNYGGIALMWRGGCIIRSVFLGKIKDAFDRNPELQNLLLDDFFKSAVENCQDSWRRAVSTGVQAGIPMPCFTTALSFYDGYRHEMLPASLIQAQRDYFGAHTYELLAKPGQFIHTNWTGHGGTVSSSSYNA

C[N+](C)(C)CCOP(=O)([O-])OP(=O)(O)OC[C@H]1O[C@@H](n2ccc(N)nc2=O)[C@H](O)[C@@H]1O
inactive: inhibition [1] -4.56% | remaining NAD [2] 10 nM | luciferase signal [3] 76 AU

CC(C)CCC[C@@H](C)[C@H]1CC[C@H]2[C@@H]3CC=C4C[C@@H](O)CC[C@]4(C)[C@H]3CC[C@]12C
inactive: inhibition [1] 2.5% | remaining NAD [2] 10 nM | luciferase signal [3] 52 AU
